Screening data from PubChem BioAssay.
PostGolgi ctrl – inhibits growth of the yeast control strain | efflux-deficient yeast background strain, growth absorbance A615, 16 h | inhibition, % at 10 µM | hit rate 5% among 98,000
CYP2C9 inh – inhibitors of human CYP2C9; P11712; CYP2C9 Supersomes, luciferin-H conversion, luminescence; inhibition, % at 5 µM; hit rate 20% among 96,000;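 active = blocking of liver enzyme CYP2C9 beyond about 50% at 5 µM, limit read from the data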
Target sequence (P11712 whole entry, looked up): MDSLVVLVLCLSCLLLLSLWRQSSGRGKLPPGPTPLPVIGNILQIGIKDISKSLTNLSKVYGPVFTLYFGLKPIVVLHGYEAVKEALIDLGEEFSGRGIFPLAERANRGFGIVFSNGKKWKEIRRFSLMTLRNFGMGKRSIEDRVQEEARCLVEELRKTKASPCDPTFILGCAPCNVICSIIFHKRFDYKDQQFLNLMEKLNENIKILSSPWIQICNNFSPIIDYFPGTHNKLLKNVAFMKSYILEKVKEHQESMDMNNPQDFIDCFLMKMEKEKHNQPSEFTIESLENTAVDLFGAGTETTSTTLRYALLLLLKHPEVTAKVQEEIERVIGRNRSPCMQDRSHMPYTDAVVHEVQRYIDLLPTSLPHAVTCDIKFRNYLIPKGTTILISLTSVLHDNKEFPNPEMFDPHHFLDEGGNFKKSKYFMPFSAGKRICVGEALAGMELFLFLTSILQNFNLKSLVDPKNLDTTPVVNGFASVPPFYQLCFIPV
CYP2C19 inhib – human CYP2C19 inhibition. P33261. CYP2C19 Supersomes, luciferin-H EGE luminescence, 30 min. inhibition, % at 5 µM. hit rate 21% among 96,000;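 active = CYP2C19 inhibition above a set limit at 5 µM in the primary screen, cut at about 50% in these data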;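 also: plate controls were negative control wells for no effect and 2.5 mM tranylcypromine positive control for full effect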
CYP2C9 activ – increases human cytochrome P450 2C9 activity; P11712; recombinant CYP2C9, luciferin-H conversion, luminescence; active compounds read high; factor 1 = untreated enzyme, 0 = blocked; activation factor at 5 µM; hit rate 1.4% among 96,000;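 active = activation factor of 2 or more for CYP2C9 at a 5 µM dose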;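 also: 0 = sulfaphenazole-blocked wells and 1 = vehicle-only wells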
PostGolgi yeast – growth inhibition of a yeast mutant, post-Golgi transport screen | inhibition, % at 10 µM | post-Golgi transport phenotypic cell assay | hit rate 0.9% among 98,000;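 also: yeast cells grown in 1536-well plates; yeast grown about 18 h at 30C before absorbance read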
CYP2C19 activ – activators of human cytochrome P450 2C19; recombinant CYP2C19, luciferin-H EGE luminescence; active compounds read high; 0 = fully inhibited enzyme, 1 = untreated enzyme; P33261; 96,000 tested, under 10 active; activation factor at 5 µM; AID 1025;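 active = activation factor of at least 2 at 5 µM in the primary screen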;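 also: 0 = wells with 2.5 mM tranylcypromine and 1 = vehicle-only wells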
The depositor's hits bear a star; / = no result given. Hits are enriched below; roughly 32% of the tested compounds scored in any of these assays. Rule as the data show it, unless noted: active = inhibition above about 30%; inactive = the rest.

SMILES | PostGolgi ctrl | CYP2C9 inh | CYP2C19 inhib | CYP2C9 activ | PostGolgi yeast | CYP2C19 activ
Cc1noc(C)c1CSc1ncnc2sc(C)c(C)c12 | 17 | 49 | 37 | 0.5 | 0 | 0.6
Cc1ccc(C(=O)N(CC(=O)NC2CCCCC2)c2ccccc2C)s1 | 14 | 62* | 46 | 0.4 | 4 | 0.5
CCn1cc(C(=O)NCC2CCCO2)c(=O)c2cc(S(=O)(=O)N3CCCCCC3)ccc21 (configuration not stated) | 8 | 57* | 18 | 0.4 | 1 | 0.8
C/C(=N\N=C(/N)SC1CC(=O)N(c2ccc(Cl)c(Cl)c2)C1=O)c1cccs1 (configuration not stated) | 57* | 37 | 24 | 0.6 | 102* | 0.8
CC(C)N(C(=O)c1ccccc1-c1ccccc1)C(C)C | 15 | 20 | 26 | 0.8 | -6 | 0.7
COc1cccc(N2CC(C(=O)NC3CCCCC3)CC2=O)c1 (configuration not stated) | 2 | -128 | -3 | 2.3* | 2 | 1
Cc1ccc(NC(=O)COc2ccc(/C=C3/SC(=Nc4ccccc4)N(Cc4cccnc4)C3=O)cc2)cc1 | -8 | 53* | 3 | 0.5 | -1 | 1
OCc1csc(=Nc2ccccc2)n1-c1ccccc1 | 11 | -2 | 88* | 1 | -4 | 0.1
Cc1cc2ccccc2c(=O)n1CC(=O)NCC1COc2ccccc2O1 (configuration not stated) | 2 | 22 | 34 | 0.8 | -1 | 0.7
Cn1c(=O)cc(SCC(=O)N2CCN(c3ccccc3)CC2)c2ccccc21 | 15 | -43 | 51* | 1.4 | -13 | 0.5
CC(=O)Nc1ccc(-c2nn[nH]n2)cc1Cl | -10 | 13 | 4 | 0.9 | 6 | 1
C=CCSC1=Nc2sccc2C2=NC(=O)CN12 | 7 | -6 | 35 | 1.1 | -2 | 0.7
O=c1cc(NCc2ccco2)[nH]c(=O)n1-c1ccc(Br)cc1 | 37* | / | / | / | 5 | /
CCOC(=O)N1CCC(NC(=O)c2cc(S(=O)(=O)N3CCc4ccccc43)cn2C)CC1 | 2 | 42 | 6 | 0.6 | -2 | 0.9
Cc1nc(SCCO)c2oc3ccccc3c2n1 | -3 | 48 | 27 | 0.5 | 4 | 0.7
Cc1cccc(-c2c3c(=O)n(C)c(=O)n(C)c3cn2C2CCCCC2)c1 | 28 | 22 | 35 | 0.8 | 76* | 0.7
CCOC(=O)C(=CNc1ccccc1C)C(=O)OCC | 6 | 9 | -2 | 0.9 | -6 | 1
COc1ccccc1NS(=O)(=O)c1ccc(NC(=O)c2nc3ncccn3n2)cc1 | 10 | -6 | 34 | 1.1 | -1 | 0.7
CCC12CN(C(=O)c3ccc(OC)cc3)CC(CC)(CN(C(=O)c3ccc(OC)cc3)C1)C2=O | 9 | 9 | 58* | 0.9 | 1 | 0.4
CC(=O)NCCN=Cc1sc2ccccc2c1O | 1 | 20 | 13 | 0.8 | 1 | 0.9
COc1cc(C2C(C#N)=C(N)Oc3cc(O)ccc32)cc2c1OCO2 (configuration not stated) | 9 | 91* | 93* | 0.1 | -7 | 0.1
CC1Cc2ccccc2N1C(=O)CSc1nnc(Cc2ccccc2)n1CCc1ccccc1 (configuration not stated) | 19 | 93* | 92* | 0.1 | -1 | 0.1
c1ccc(Cn2nnnc2C(c2ccncc2)N2CCOCC2)cc1 (configuration not stated) | -2 | 22 | 37 | 0.8 | 6 | 0.6
CCC(C(=O)NC(C)CCc1ccccc1)n1nc(C)n2c(cc3occc32)c1=O (configuration not stated) | 8 | 87* | 71* | 0.1 | -4 | 0.3
CCN(CC)CCCN1C(=O)C(O)=C(C(=O)c2ccco2)C1c1cc(OC)ccc1OC (configuration not stated) | / | -16 | -24 | 1.2 | / | 1.2
SMILES | PostGolgi ctrl | CYP2C9 inh | CYP2C19 inhib | CYP2C9 activ | PostGolgi yeast | CYP2C19 activ
Cc1cc([N+](=O)[O-])ccc1NCc1ccccc1 | 11 | 52* | 87* | 0.5 | -5 | 0.1
CC1CCCCC1NC(=O)c1ccc2c(c1)[nH]c(=O)n2C1CCCC1 (configuration not stated) | 7 | 76* | 43 | 0.2 | -13 | 0.6
COc1ccccc1NC(=O)CSc1nnc(C)n1Cc1ccccc1 | 15 | -3 | 52* | 1 | -2 | 0.5
CCCCNC(=O)Nc1cc(C(F)(F)F)c[nH]c1=O | 8 | 8 | 25 | 0.9 | -1 | 0.7
CN(C(=S)NC(=O)CCCOc1ccc(Cl)cc1Cl)c1ccccc1 | 7 | 43 | 40 | 0.6 | 0 | 0.6
CCN(Cc1ccccc1)C(=O)CC1Oc2ccccc2NC1=O (configuration not stated) | 4 | -67 | 88* | 1.7 | 3 | 0.1
